Compound activity from PubChem BioAssay.
In the library only some 2.8% were active in any assay of this set; here they are far more common.
RGS4 inhibitor: Inhibitors of Regulator of G Protein Signaling (RGS) 4: qHTS. Regulator of G-protein signaling 4 (Homo sapiens), P49798. Transcreener GDP fluorescence polarization, RGS4-accelerated GTP hydrolysis. Potency, µM (top dose mostly 114 µM), for inactives: at the top dose activity change, negative = inhibition, usual class: inhibitors. 390,000 compounds, 0.039% hits; active = well fitted inhibition curve with a large enough effect; inconclusive = small, poorly fitted or top-dose-only effect; inactive = no such curve, though single readings can be large or run the other way; also: potency is read from the fitted curve at half-maximal effect; % is scaled to controls: 0 for no effect and ±100 for the full control effect; nearly all actives have a fitted effect of over 75% in size
Target sequence (P49798 whole entry, looked up): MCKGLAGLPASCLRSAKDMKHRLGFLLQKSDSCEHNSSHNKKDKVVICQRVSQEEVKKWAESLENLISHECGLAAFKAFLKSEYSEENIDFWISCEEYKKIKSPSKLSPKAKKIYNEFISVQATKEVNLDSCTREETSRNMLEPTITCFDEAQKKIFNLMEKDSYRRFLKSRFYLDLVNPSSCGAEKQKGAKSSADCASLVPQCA
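MLSMR compounds (23 nl, pin-transferred) preincubated 10 min at room temperature with a 500nM (2x) first reagent, then RGS4 at 900nM (2x) plus Transcreener GDP mix added; fluorescence polarization (620/688 nm) read before and after 90 min at 30 °C.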
PI4K2A block: qHTS for small molecular inhibitors of PI4K2A; 420,000 compounds, 0.13% hits; purified PI4K2A, ADP-Glo luminescence, 1 h; active compounds read low; Phosphatidylinositol 4-kinase type 2-alpha (Homo sapiens), Q9BTU6; activity change, negative = inhibition, % at 76.9 µM; AID 1346378, 2018; in the data active = activity change below about -50%; inconclusive = mostly about -30% to -49%;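 also: -100% = wells without enzyme as full effect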
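In this quantitative HTS, ADP production by PI4K2A was quantified luminescently after 1 h at ambient temperature; 100 microM adenosine served as plate-quality control.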
Akt phos inh: HTS Assay for Inhibitors of Akt Phophorylation: Primary Screen | Neuro2A IGF-stimulated pAkt S473 HTRF, 20 min; active compounds read low | activity change, % for hits at 50 µM | 360,000 compounds, 0.32% hits; in the data active = activity change below about -80%; inconclusive = mostly about -51% to -80%; also: % is scaled to controls: 0 for no effect and ±100 for the full control effect
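Neuro2A cells (4,500/well, DMEM with 0.5% FBS) were treated with compound at a single 50 µM final concentration, stimulated with 6 nM IGF for 20 min at 37 °C, and lysed. Phospho-Akt Ser473 was read by HTRF as 665/615 ratio ×10^4.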
DRD3 antagonist: qHTS of D3 Dopamine Receptor Antagonist: qHTS. D(3) dopamine receptor (Homo sapiens), P35462. D3R cells, DiscoveRx beta-arrestin luminescence, antagonist mode; active compounds read low. max response, negative = inhibition, %. 360,000 compounds, 2.5% hits. AID 652054, 2013; in the data active = max response below about -50%; inconclusive = no clear call, values can overlap the other calls; also: % is scaled to controls: 0 for no effect and ±100 for the full control effect
Target sequence (P35462 whole entry, looked up): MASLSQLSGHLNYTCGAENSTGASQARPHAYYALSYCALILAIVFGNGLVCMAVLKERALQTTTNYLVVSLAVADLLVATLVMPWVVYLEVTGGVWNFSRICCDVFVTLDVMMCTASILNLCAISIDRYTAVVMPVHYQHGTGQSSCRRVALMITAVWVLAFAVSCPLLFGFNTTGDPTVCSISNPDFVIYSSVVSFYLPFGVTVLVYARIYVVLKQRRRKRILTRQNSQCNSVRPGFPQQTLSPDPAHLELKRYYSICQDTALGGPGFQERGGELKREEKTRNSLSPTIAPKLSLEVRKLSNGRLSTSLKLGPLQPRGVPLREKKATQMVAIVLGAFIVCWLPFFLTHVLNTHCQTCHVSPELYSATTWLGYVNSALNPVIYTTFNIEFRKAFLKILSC
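Cells plated overnight at 1500 cells/well, then exposed to library compounds with dopamine controls for 90 minutes at 37 degrees C. DiscoveRx reagent added for 30–60 minutes at room temperature; luminescence read, quantitative HTS format.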
D3 ag: qHTS of D3 Dopamine Receptor Agonist: qHTS; D3R DiscoveRx beta-arrestin cells, luminescence, 90 min; max activation, %; 410,000 compounds, 0.58% hits; AID 652048, 2013; in the data active = max activation above about 30%; also: 0% is about no effect
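Cells at 1500/well, incubated overnight, then treated with pinned compounds (dopamine as control) for 90 min at 37 degrees C. DiscoveRx reagent added for 30 - 60 minutes at room temperature; luminescence read.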
LDHA block: qHTS assay for inhibitors of human lactate dehydrogenase | activity change, % (values are at about 110 or 230 µM) | AID 1347041, 2019 | 480,000 compounds, 0.15% hits | L-lactate dehydrogenase A chain (Homo sapiens), P00338 | purified LDHA, NADH/diaphorase-resazurin fluorescence; active compounds read low; in the data active = activity change below about -30%; inconclusive = mostly about -25% to -30%;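 also: plate controls were DMSO wells for no effect and wells without enzyme for full effect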
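Human LDH5 at 2 nM final in Tris HCl pH 7.4 with 0.06 mM NADH and 0.2 mM pyruvate, reacted 5 minutes at room temperature. Remaining NADH coupled via diaphorase/resazurin; resorufin fluorescence read at 0 and 20 minutes, normalized to enzyme-free and DMSO wells.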
The depositor's hits bear a star; [ ] = dose if it differs, or a comment.

Results for COc1ccc(CCN(C)Cc2ccc(OCc3ccccc3)c(OC)c2)cc1OC ?
RGS4 inhibitor: 21.3%; PI4K2A block: 11.3; Akt phos inh: inactive; DRD3 antagonist: inconclusive; D3 ag: -24.3; LDHA block: -31.5*

Results for CC1CN(CCCCSc2ccccc2)CC(C)O1 (stereo not drawn) ?
RGS4 inhibitor: -4.2%; PI4K2A block: 1.2; Akt phos inh: inactive; DRD3 antagonist: -11.2; D3 ag: -20.3; LDHA block: -1.8

Results for COc1ccc(Cc2c(C(C)(C)C)nc3cc(C)c(Br)c(C)n23)c(C)c1 ?
PI4K2A block: -7.1; Akt phos inh: inactive; DRD3 antagonist: 38.4; D3 ag: 7.7; LDHA block: 1.5

Results for O=C1CCCC2=C1C(c1ccc(Cl)cc1)C1=C(CCCC1=O)O2 ?
LDHA block: 1.4

What do the screens show for `COc1ccccc1OCCNC1CCCC1`?
RGS4 inhibitor: 1.3%; PI4K2A block: 4.1; Akt phos inh: inactive; DRD3 antagonist: -76.3*; D3 ag: -6.5; LDHA block: -16.6

Results for CCn1c(SCC(=O)c2ccc(Cl)cc2)nnc1-c1ccoc1C ?
RGS4 inhibitor: inconclusive; PI4K2A block: -9.9; Akt phos inh: inactive; DRD3 antagonist: -61.3*; D3 ag: -9.3; LDHA block: -5.6

Results for CC(=O)c1cccc(NC(=O)CSCc2ccc(Br)cc2)c1 ?
RGS4 inhibitor: -6.6%; PI4K2A block: -8.2; Akt phos inh: inactive; DRD3 antagonist: 0.0; D3 ag: -26.1; LDHA block: -4.9

What do the screens show for `O=C(CN1CCCCC1)Nc1cccc(Br)c1`?
RGS4 inhibitor: 25.7%; PI4K2A block: 9.1; Akt phos inh: inactive; DRD3 antagonist: -63.2*; D3 ag: -15.8; LDHA block: -6.2

What do the screens show for `COc1ccc(C(NC(=O)CN2CCCCCC2)c2ccc(OC)cc2)cc1`?
RGS4 inhibitor: -3.7%; PI4K2A block: 0.2; Akt phos inh: inactive; DRD3 antagonist: -52.5*; D3 ag: -28.5; LDHA block: -1.7

Results for O=C(Nc1ccc(-c2nc3cccnc3s2)cc1)C1CCCO1 (stereo not drawn) ?
RGS4 inhibitor: -7.1%; PI4K2A block: -57.5*; Akt phos inh: inactive; DRD3 antagonist: 5.7; D3 ag: 3.9; LDHA block: -1.5

Results for O=C(C1=C(O)C(=O)N(c2nncs2)C1c1ccccc1)c1cccs1 (stereo not drawn) ?
LDHA block: 11.0

How did O=C(CCN1CCCC1)Nc1cccc(Br)c1 do in these assays?
RGS4 inhibitor: 14.8%; PI4K2A block: 7.1; Akt phos inh: inactive; DRD3 antagonist: -7.7; D3 ag: -14.9; LDHA block: -6.6

Results for COc1ccc2c(c1)[nH]c1c(N3CCN(Cc4ccc5c(c4)OCO5)CC3)ncnc12 ?
RGS4 inhibitor: -12.1%; PI4K2A block: 4.4; Akt phos inh: inactive; DRD3 antagonist: 41.6; D3 ag: 13.1; LDHA block: -5.5

How did Cc1cccc(NC(=O)CCN2CCN(c3ccccc3F)CC2)c1 do in these assays?
RGS4 inhibitor: 14.0%; PI4K2A block: 1.6; D3 ag: 38.9*; LDHA block: -0.5

How did O=C(CN1CCN(c2ccccc2)CC1)Nc1cccc(C(F)(F)F)c1 do in these assays?
RGS4 inhibitor: -14.6%; PI4K2A block: 4.1; Akt phos inh: inactive; DRD3 antagonist: -50.2*; D3 ag: -22.7; LDHA block: -0.3

How did COc1ccc(CCN(C)C/C=C/c2ccccc2[N+](=O)[O-])cc1OC do in these assays?
RGS4 inhibitor: -27.2%; PI4K2A block: 2.7; Akt phos inh: inactive; DRD3 antagonist: -60.2*; D3 ag: -17.5; LDHA block: -6.9

How did COC(=O)c1sccc1NC(=O)Nc1ccc(C)cc1 do in these assays?
RGS4 inhibitor: 13.1%; PI4K2A block: inconclusive; Akt phos inh: inactive; DRD3 antagonist: -1.8; D3 ag: 54.9*; LDHA block: -4.3

How did Cc1csc(NC(=O)c2cn3ccccc3n2)n1 do in these assays?
RGS4 inhibitor: -1.2%; PI4K2A block: -55.5*; Akt phos inh: inactive; DRD3 antagonist: 2.0; D3 ag: 1.6; LDHA block: 7.8

Results for Cn1c(C(=O)NCC2CCN(CC(F)(F)F)C2)cc2ccccc21 (stereo not drawn) ?
LDHA block: 0.6

What do the screens show for `CCOP(=O)(c1ccccc1)C(O)c1ccccc1` (stereo not drawn)?
RGS4 inhibitor: 5.9%; PI4K2A block: -0.1; Akt phos inh: inactive; DRD3 antagonist: 6.0; D3 ag: -6.0; LDHA block: 0.0

What do the screens show for `CN1C(=O)CC(N2CCN(CC(=O)N3CCCC3)CC2)C1=O` (stereo not drawn)?
RGS4 inhibitor: 24.0%; PI4K2A block: 2.7; Akt phos inh: -113.3%*; DRD3 antagonist: -5.2; D3 ag: 2.4; LDHA block: -5.1

What do the screens show for `CCOc1cc(C)c(Cl)cc1S(=O)(=O)N1CCCC1`?
RGS4 inhibitor: 47.4%; PI4K2A block: 1.4; Akt phos inh: -118.6%*; DRD3 antagonist: -3.4; D3 ag: 1.1; LDHA block: -6.8

How did CC(=O)Nc1cc[n+](C(C)C(=O)c2ccc(Cl)cc2)cc1 (stereo not drawn) do in these assays?
RGS4 inhibitor: -35.1%; PI4K2A block: -3.2; Akt phos inh: inactive; DRD3 antagonist: -86.7*; D3 ag: -18.7; LDHA block: -0.4

Results for Oc1ccc(-c2nc(-c3ccc(Cl)s3)cs2)cc1 ?
LDHA block: 6.5

What do the screens show for `CCOC(=O)CNC(=O)N1CCCCCC1c1ccc(C)s1` (stereo not drawn)?
LDHA block: 2.6

Results for CCCCn1c(SCC(=O)NCc2ccco2)nc2ccc(N3CCOCC3)cc2c1=O ?
RGS4 inhibitor: -27.1%; PI4K2A block: -1.1; Akt phos inh: inactive; DRD3 antagonist: 23.0; D3 ag: 9.8; LDHA block: 22.4

How did CCS(=O)(=O)N1CCC(C(=O)NCCCN2CCN(c3ccccc3F)CC2)CC1 do in these assays?
RGS4 inhibitor: 4.6%; PI4K2A block: -2.4; Akt phos inh: inactive; DRD3 antagonist: -52.2*; D3 ag: 39.6*; LDHA block: -7.4

Results for COc1ccc(C(CNC(=O)CCNS(=O)(=O)c2ccc(Br)cc2)N2CCCC2)cc1 (stereo not drawn) ?
RGS4 inhibitor: 14.3%; PI4K2A block: -2.8; Akt phos inh: inactive; DRD3 antagonist: -50.4*; D3 ag: -34.1; LDHA block: 0.2

How did CC(=O)c1sc(N/N=C\c2c(O)ccc3ccccc23)nc1C do in these assays?
RGS4 inhibitor: inconclusive; PI4K2A block: -1.6; Akt phos inh: inactive; DRD3 antagonist: -54.3*; D3 ag: -9.9; LDHA block: 5.2
